Out of some 340,000 compounds screened, about 2,100 (0.62%) were called active.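 How the source made its calls: active means first-screen hits whose inhibition reached a set limit at any dose in the follow-up dose series; inconclusive means inhibition above the set first-screen limit but never retested; inactive means the rest.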 Not all results are given here. Results with a measured potency or affinity are listed apart.
These compounds were tested against Rac GTPase-activating protein 1 (Homo sapiens) (UniProt Q9H0H5) (assay: blockers of MgcRacGAP-driven Rac1 GTP hydrolysis – biochemical, ADP Hunter fluorescence, primary and confirmatory, confirmation (AID 624330;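 further: fluorescence reports GDP produced by GAP-driven GTP hydrolysis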)). Conditions: MgcRacGAP-stimulated Rac1 GTP hydrolysis, at 30 µM, hits give high values, GST-tagged Rac1 F28L mutant substrate.
Sequence of Rac GTPase-activating protein 1 (Homo sapiens) (Q9H0H5 whole entry, looked up): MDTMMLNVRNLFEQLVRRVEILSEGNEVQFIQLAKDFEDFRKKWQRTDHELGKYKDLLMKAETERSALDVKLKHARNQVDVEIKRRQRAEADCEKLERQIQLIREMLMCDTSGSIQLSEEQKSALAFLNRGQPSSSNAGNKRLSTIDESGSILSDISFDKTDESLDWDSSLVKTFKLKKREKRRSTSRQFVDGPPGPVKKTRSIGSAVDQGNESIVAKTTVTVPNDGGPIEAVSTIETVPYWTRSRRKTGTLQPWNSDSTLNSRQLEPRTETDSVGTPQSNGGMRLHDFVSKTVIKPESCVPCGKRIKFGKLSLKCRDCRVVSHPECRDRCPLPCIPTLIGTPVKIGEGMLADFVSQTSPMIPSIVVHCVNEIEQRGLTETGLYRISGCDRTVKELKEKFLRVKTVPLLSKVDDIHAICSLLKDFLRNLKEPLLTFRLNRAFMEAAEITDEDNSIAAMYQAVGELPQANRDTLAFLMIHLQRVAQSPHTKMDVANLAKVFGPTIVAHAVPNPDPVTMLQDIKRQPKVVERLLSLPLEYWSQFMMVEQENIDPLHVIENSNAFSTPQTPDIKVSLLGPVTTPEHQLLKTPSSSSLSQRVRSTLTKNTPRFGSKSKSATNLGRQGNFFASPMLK

inhibition, inactive:
COc1ccc(C)c2sc(N(CCCN(C)C)C(=O)CS(=O)(=O)c3ccc(F)cc3)nc12 2.17%
CCOC(=O)Cc1nnc(NC(=O)CSc2ccc(Cl)cc2)s1 0.78%
COc1ccc(C(=O)O/N=C(/c2ccccc2)c2ccncc2)cc1 4.95%
COc1ccc(C2C(=O)c3ccccc3C2=Nc2ccc(Br)cc2)cc1 (configuration not stated) 8.86%
CCC(C)[C@H](NC(=O)OC(C)(C)C)C(=O)N/N=C/c1ccc2cc(OC)ccc2n1 (some centres not stated) 7.33%
NS(=O)(=O)c1ccc(NC(=O)COC(=O)CCCN2C(=O)c3cccc4cccc(c34)C2=O)cc1 1.26%
Cc1cc(C(=O)Nc2ccc(F)cc2F)on1 9.92%
CCn1c(SCC(=O)NCc2ccc(F)cc2)nc2c(c1=O)SC(C)C2 (configuration not stated) 18%
COc1cccc(/C=N/NC(=S)NC2CC3CCC2C3)c1OC (configuration not stated) -1.35%
Oc1ccc(/C=N/NC(=S)NC2CC3CCC2C3)cc1 (configuration not stated) 16.9%
CCOc1ccc(/C=N/NC(=O)C(OC)c2ccccc2)cc1 (configuration not stated) 3.79%
COc1ccc(C=NNC(=O)CCCC(=O)NN=Cc2ccc(OC)c(O)c2)cc1O 23%
O=C(CSc1cccc2cccnc12)N/N=C/c1cccc(O)c1 3.05%
C=CCOc1cccc(/C=N/NC(=O)C(OC)c2ccccc2)c1 (configuration not stated) 7.19%
COc1cccc(/C=N/NC(=O)CSc2cccc3cccnc23)c1 5.24%
CCOc1cc(/C=N/NC(=O)C(=O)N/N=C/c2ccc(O)c(OCC)c2)ccc1O 10.8%
CCCCc1nnc(NC(=O)CN2C(=O)C3CCCCC3C2=O)s1 (configuration not stated) 6.64%
O=C(N/N=C\c1cn[nH]c1-c1ccccc1)c1ccc([N+](=O)[O-])cc1 9.27%
O=S(=O)(c1ccc(Cl)cc1)N1CCN(Cc2cccnc2)CC1 2.76%
Cc1c(C(=O)N2CCN(S(=O)(=O)c3ccccc3)CC2)oc2ccc(Br)cc12 2.23%
Cc1ccccc1SCC(=O)NCC(c1ccc(F)cc1)N1CCOCC1 (configuration not stated) 8.44%
N#CC1(NC(=O)CN2CCc3ccccc3C2)CCCC1 -8.1%
C#CCN1C=CC(=O)[C@@H](OC(=O)Nc2ccc(C)cc2)[C@H]1c1ccccc1Br -0.32%
O=C(O)C1C2C=CC(C2)C1C(=O)NC1CCS(=O)(=O)C1 (configuration not stated) 10.3%
O=C(NNC(=O)c1cccc(C(F)(F)F)c1)c1ccncc1 8.11%
Cc1cc(SCC(=O)Nc2ccc(O)cc2)n2ncc(-c3ccccc3)c2n1 4.14%
CC1(C)N=C(SCC(=O)Nc2ccc(Cl)cc2)C(c2ccc(Cl)cc2)=N1 2.66%
COc1cc(C(=O)NNC(=O)c2cc(=O)[nH]c3ccccc23)cc(OC)c1OC 5.5%
COc1cc(/C=N/NC(=O)Nc2ccccc2)ccc1OC(C)=O 13.7%
CCOc1ccc(/C=N/NC(=O)Nc2ccccc2)cc1 10.7%
CCN(CC)S(=O)(=O)c1ccc(OC)c(NC(=O)c2cn(CC)c3nc(C)ccc3c2=O)c1 7.32%
CCOC(=O)COc1cccc2c(=O)n(CC(N)=O)ccc12 3.81%
COc1ccc(C=C2NC(=S)NC2=O)cc1 14.2%
CCOc1ccc(/C=C2\NC(=S)NC2=O)cc1 -0.61%
COC(=O)Cc1ccc(NC(C)=O)cc1 3.66%
CC(=O)Nc1ccc(OC(=O)c2ccc(Cl)cc2)cc1 -3.42%
CCOC(=O)/C(=C/Nc1ccc(F)c(F)c1)[N+](=O)[O-] -8.37%
Cc1cc(C)c2[nH]c(=O)c(C(c3nnnn3C(C)(C)C)N3CCN(C(=O)c4ccco4)CC3)cc2c1 (configuration not stated) 1.84%
CN(C)c1ccc(N=Nc2ccccc2Br)cc1 8.09%
Nc1ccc(-c2nnc(-c3ccc(N)cc3)o2)cc1 12.9%
Nc1ccc(CCc2ccc(N)cc2)cc1 13.9%
Cc1cc(N(C)C)ccc1N=Nc1ccc2ncccc2c1 3.61%
Nc1ccc(SC(F)(F)F)cc1 -3.64%
Nc1ccc(Sc2ccc([N+](=O)[O-])cc2)cc1 7.67%
Nc1ccc(-c2cnc(-c3ccc(N)cc3)nc2)cc1 9.16%
CC(=O)c1ccc(N=Nc2ccc(N)cc2)cc1 0.6%
Cc1ccccc1C(=O)OCC(=O)Nc1cccc(S(=O)(=O)N2CCCCC2)c1 11.7%
CN(C)S(=O)(=O)c1ccc(Cl)c(NC(=O)COc2ccccc2[N+](=O)[O-])c1 6.09%
CCN(CC1CCCO1)C(=O)c1cc(COc2ccc(OC)cc2Cl)on1 (configuration not stated) -11.4%
C[C@H](CO)N1C[C@H](C)[C@@H](CN(C)C(=O)Nc2ccccc2)Oc2c(NS(=O)(=O)c3ccc(F)cc3)cccc2C1=O 3.18%
Cc1ccc(OCC(=O)Nc2ccc3oc(=O)ccc3c2)cc1 4.26%
O=C(Cc1ccsc1)N1CCN(S(=O)(=O)c2cccc(F)c2)CC1 -3.87%
CC1Cc2ccccc2N1C(=O)CN1CCCCC1 (configuration not stated) 2.91%
CCN1CCN(CC(=O)N2c3ccccc3CC2C)CC1 (configuration not stated) 22.6%
CN(Cc1cccc(F)c1)C(=O)C1CC(=O)N(c2ccc3c(c2)OCCO3)C1 (configuration not stated) 4.27%
Cc1c(Cl)ccc(S(=O)(=O)N2CCN=C2c2ccccc2)c1Cl 4.68%
Cc1cc(Cl)cc2sc(NC(=O)c3ccco3)nc12 5.28%
Cc1cc(Cl)cc2sc(NC(=O)C3CC3)nc12 5.72%
CCS(=O)(=O)CCSc1nc2ccccc2o1 -5.63%
C/C(O)=C\c1nc2ccccc2oc1=O 18.1%
CCCCCN1C(C)=CC(=C(C#N)C#N)C=C1C 9.16%
Cc1cccc2sc(N(CCN(C)C)C(=O)c3ccc4ccccc4c3)nc12 5.08%
